Test [1] is described as follows: NCI Yeast Anticancer Drug Screen. Data for the rad50 strain (AID 155).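 Also: 0% = growth of vehicle-only cultures of the same strain.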 The conditions noted are these: S. cerevisiae rad50 strain growth inhibition; at 50.0 µM; stronger effect = higher value. In short, it runs like this:
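Genetically altered yeast (DNA repair pathway); compound treatment; growth inhibition vs vehicle ctrl.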

The nature of test [2]: NCI Yeast Anticancer Drug Screen. Data for the mec2-1 strain (AID 157). The conditions noted are these: S. cerevisiae mec2-1 strain, at 50.0 µM, stronger effect = higher value. In short, it runs like this: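 Compounds were applied to mec2-1 yeast cells. Their growth was then compared with that of vehicle-treated cultures to give growth inhibition.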
Test [3] can be described thus: NCI Yeast Anticancer Drug Screen. Data for the sgs1 mgt1 strain (AID 161).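 Also: 0% = growth of cultures given vehicle only.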 The conditions noted are these: S. cerevisiae sgs1 mgt1 strain, at 50.0 µM, stronger effect = higher value. In outline:
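Yeast cells carrying a defined DNA-repair defect were exposed to test compounds. Growth inhibition was measured relative to vehicle-treated controls.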

Test [4] in a line: NCI Yeast Anticancer Drug Screen. Data for the cln2 rad14 strain (AID 165).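 Also: 0% = growth equal to vehicle treated cultures.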 The conditions noted are these: S. cerevisiae cln2 rad14 strain, at 50.0 µM, stronger effect = higher value. In short, it runs like this:
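Strain: cln2 rad14 yeast, altered in cell cycle control and DNA damage repair. Read-out: growth inhibition vs vehicle.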

Test [5] can be described thus: NCI Yeast Anticancer Drug Screen. Data for the bub3 strain (AID 167). The conditions noted are these: S. cerevisiae bub3 mutant strain, at 50.0 µM, stronger effect = higher value. In outline:
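Yeast carrying a defined mutation is treated with each compound, and growth is compared with that of vehicle-exposed cells to give inhibition.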

Test [6] is described as follows: NCI Yeast Anticancer Drug Screen. Data for the mlh1 rad18 strain (AID 175). The conditions noted are these: S. cerevisiae mlh1 rad18 strain growth inhibition; at 50.0 µM; stronger effect = higher value. In outline: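 A repair-deficient yeast strain is exposed to test compound, and growth is scored relative to vehicle-treated controls.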

The results in this text go back to PubChem BioAssay (NCI).

Compounds without any hit were thinned out: in the full panel of roughly 79,000, 15% have a hit. Unmarked numbers belong to inactive results. Active and inactive are the calls of the source. Rule as the data show it: active = growth inhibition above about 70%; inactive = the rest.

In the case of `CCCCCCCCCCCC(=O)Nc1ccc(N(C)C(C)=O)cc1`, the growth inhibition in test [1] was -14.4%; in test [2], -3.95%; in test [3] it was -9.1%; in test [4], -1.35%; in test [5], 7.2%; in test [6], -10.1%.

Consider `CCOC(=O)C(C)c1nc2cc(C(F)(F)F)ccc2[nH]c1=O` (stereo unspecified), for which the growth inhibition in test [1] is 3.55%; in test [2], 7.1%; in test [3], 8.1%; in test [4] it was 7.5%; in test [5], 19.7%; in test [6] it was -21.2%.

Take `C1=CC([P+](Cc2ccccc2)(c2ccccc2)c2ccccc2)CC1` (stereo unspecified): the growth inhibition in test [1] was 81.8% (active); in test [2] it was 65.5%; in test [3] it was 55.9%; in test [4], -1.55%; in test [5] it was 52.6%; in test [6], 52.9%.

As to `CCc1cc(C(=O)NN)c2ccccc2n1`, the growth inhibition was -17.6% in test [1]; -14.6% in test [2]; -10.6% in test [3]; -18.4% in test [4]; -11.8% in test [5]; 11.5% in test [6].

Consider `CC(NC(CC12CC3CC(CC(C3)C1)C2)C(N)=O)c1ccccc1` (stereo unspecified), for which the growth inhibition was -17.8% in test [1]; -20.8% in test [2]; -2.3% in test [3]; 14.1% in test [4]; 15.3% in test [5]; -18.4% in test [6].

As for `O=C1C=C(n2ccccc2=O)CCC1`, the growth inhibition in test [1] is 8.05%; in test [2] it was 2.15%; in test [3], 11.4%; in test [4], -29.1%; in test [5], -1.8%; in test [6], 0.05%.

In the case of `CN=c1ss/c(=N\C(=S)N(C)C)n1C`, the growth inhibition in test [1] is -0.2%; in test [2], -10.5%; in test [3], -21.6%; in test [4], 28%; in test [5], -11.5%; in test [6], 6.8%.

As for `CC1CC[N+](C)([B-](F)(F)F)CC1` (stereo unspecified), the growth inhibition was 0.85% in test [1]; 1.85% in test [2]; 11.5% in test [3]; -31.1% in test [4]; 2.45% in test [5]; 11.1% in test [6].

Regarding `COC1C(O)CC(OC2CC(OC3CC(O[C@@H]4C(=O)c5c(cc6cc(OC7CC(OC8CC(O)C(O)C(C)O8)C(O)C(C)O7)c(C)c(O)c6c5O)C[C@H]4[C@H](OC)C(=O)[C@@H](O)[C@@H](C)O)OC(C)C3O)OC(C)C2O)OC1C` (stereo partly specified), the growth inhibition in test [1] was 38.7%; in test [2] it was 28.9%; in test [3], 41.7%; in test [4], 43.7%; in test [5] it was 49.5%; in test [6] it was 48.5%.

Regarding `Clc1ccccc1/C=C/c1ccnnc1`, the growth inhibition was 15.8% in test [1]; 18.6% in test [2]; -3.65% in test [3]; 7% in test [4]; 1.35% in test [5]; 12.8% in test [6].

In the case of `CC1(CCOCc2ccccc2)NC(=O)NC1=O` (stereo unspecified), the growth inhibition was -32.2% in test [1]; -8.4% in test [2]; -44.4% in test [3]; -33% in test [4]; -13.2% in test [5]; -19.9% in test [6].

Take `O=Cc1cc2c(cc1Cl)OCO2`: the growth inhibition was -3.3% in test [1]; -8.05% in test [2]; -13.8% in test [3]; 14.8% in test [4]; -8.4% in test [5]; -2% in test [6].

For `CCOc1ccc(Nc2nc(N)nc(N)c2N)cc1`, the growth inhibition was 2.85% in test [1]; 10.8% in test [2]; -8.95% in test [3]; -13.7% in test [4]; -20.4% in test [5]; 3.8% in test [6].

For `CCOc1ccc(/C=C2\N=C(c3cccc(Cl)c3)OC2=O)cc1`, the growth inhibition in test [1] is 12.2%; in test [2], 15.3%; in test [3], 22.1%; in test [4] it was 19.6%; in test [5], 17.2%; in test [6] it was 13.7%.

Regarding `Nc1nc2c(c(-c3ccccc3Cl)n1)COC/C2=C\c1ccccc1Cl`, the growth inhibition in test [1] is 15.7%; in test [2], 18.8%; in test [3], 54%; in test [4], 25.1%; in test [5], 41.1%; in test [6] it was 50%.

In the case of `Cc1ccc(S(=O)(=O)Oc2cccc(C)c2)cc1`, the growth inhibition in test [1] was 1.1%; in test [2], 17.1%; in test [3] it was 23%; in test [4] it was -69%; in test [5], 14.7%; in test [6] it was 33.7%.

Consider `CCCCCCCCS(=O)(=O)N(C)C`, for which the growth inhibition in test [1] is -18.6%; in test [2], -24.9%; in test [3] it was 0.4%; in test [4] it was -28.3%; in test [5], -31.1%; in test [6], -15.2%.

As to `Cc1cc(-c2ccc([NH2+][B-](F)(F)F)c(C)c2)ccc1[NH2+][B-](F)(F)F`, the growth inhibition in test [1] was -9.15%; in test [2] it was -3.15%; in test [3], -11.6%; in test [4], -58.6%; in test [5] it was 3.45%; in test [6] it was -11.2%.

Consider `CN(C)c1ccc(C(=C2C=CC(=[N+](C)C)C=C2)c2c(O)c(S(=O)(=O)[O-])cc3cc(S(=O)(=O)O)ccc23)cc1`, for which the growth inhibition in test [1] was 1.4%; in test [2], -21.5%; in test [3], -41.5%; in test [4], 15.1%; in test [5], -14.6%; in test [6], 27.1%.

As to `CN(C)c1ccccc1CCO`, the growth inhibition in test [1] is -4.2%; in test [2], -33.5%; in test [3], -6.7%; in test [4] it was -0.4%; in test [5], -3.65%; in test [6] it was 3.35%.

As for `CCOC(=O)C(Br)(C(=O)OCC)C(C)C`, the growth inhibition was 3.75% in test [1]; -0.8% in test [2]; -16.8% in test [3]; -16% in test [4]; 10.8% in test [5]; 9.1% in test [6].
